Data: PubChem BioAssay (NCI)
About 79,000 compounds went through this panel and 15% of them were active in at least one assay; those are over-represented in the sample as a whole. A number with no mark means an inactive call. Calls of active or inactive are those of the source. Rule as the data show it: active = growth inhibition above about 70%; inactive = the rest.

Legend:
[1] = NCI Yeast Anticancer Drug Screen. Data for the rad50 strain (AID 155);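 also: 0% = growth of vehicle-only cultures of the same strain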; settings: S. cerevisiae rad50 strain growth inhibition; at 50.0 µM; stronger effect = higher value
How it was run: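 A DNA repair-deficient yeast mutant serves as the test organism; compound-induced growth inhibition is calculated against vehicle-treated cells.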

[2] = NCI Yeast Anticancer Drug Screen. Data for the mec2-1 strain (AID 157); settings: S. cerevisiae mec2-1 strain, at 50.0 µM, stronger effect = higher value
How it was run: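 Test agents were screened against the mec2-1 yeast strain, with defined DNA repair or cell cycle alteration. Growth was scored as inhibition against vehicle-only controls.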

[3] = NCI Yeast Anticancer Drug Screen. Data for the sgs1 mgt1 strain (AID 161);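 also: 0% = growth of cultures given vehicle only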; settings: S. cerevisiae sgs1 mgt1 strain, at 50.0 µM, stronger effect = higher value
How it was run: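 Genetically altered yeast, compound exposure, growth inhibition relative to vehicle.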

[4] = NCI Yeast Anticancer Drug Screen. Data for the cln2 rad14 strain (AID 165);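 also: 0% = growth equal to vehicle treated cultures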; settings: S. cerevisiae cln2 rad14 strain, at 50.0 µM, stronger effect = higher value
How it was run: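 Growth of compound-exposed yeast (cln2 rad14 genotype) measured and expressed as inhibition relative to vehicle.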

[5] = NCI Yeast Anticancer Drug Screen. Data for the bub3 strain (AID 167); settings: S. cerevisiae bub3 mutant strain, at 50.0 µM, stronger effect = higher value
How it was run: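 Inhibition values come from growth of compound-treated mutant yeast normalised to vehicle-treated controls.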

[6] = NCI Yeast Anticancer Drug Screen. Data for the mlh1 rad18 strain (AID 175); settings: S. cerevisiae mlh1 rad18 strain growth inhibition; at 50.0 µM; stronger effect = higher value
How it was run: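 In this whole-cell yeast screen, a strain with altered DNA damage repair is challenged with compound, and its growth is measured against matched vehicle-treated controls.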

SMILES	growth inhibition [1] [%]	growth inhibition [2] [%]	growth inhibition [3]	growth inhibition [4] [%]	growth inhibition [5] [%]	growth inhibition [6]
CC(=O)OC1COC(n2cnc3c(N)ncnc32)C(OC(C)=O)C1OC(C)=O (stereo not drawn)	5.3	-5.15	2.3%	-26.1	1.2	-4.2%
O=S(=O)(O)CCCO	0.4	-44.3	-14.7%	-1.05	-0.45	-2.4%
O=S(=O)(N/N=C/c1ccc(Cl)c(Cl)c1)c1ccccc1	18.9	13.6	9.8%	-28.4	13.1	32.2%
Cc1ccc(S(=O)(=O)C(Cl)(SCl)Sc2ccccc2)cc1 (stereo not drawn)	64	41.2	74.9% (active)	47.3	46.4	77.9% (active)
NC(=O)c1nnn2c1nc(N)c1cc(Cl)ccc12	-28.4	-26.6	-9.55%	-18.4	-27.6	-22.6%
O=c1ccccc2cccc(O)c12	8.25	0.2	-1.35%	-17.4	8.15	10.3%
CC(C)COC(=N)c1ccccc1C1(O)CCCCC1	-19.9	-10.1	-9.5%	-18.8	0.6	-17.6%
CCOC(=O)C1(C(F)(F)F)N=C(CC)OC(N2CCOCC2)=N1 (stereo not drawn)	-23.9	-12.6	-18.7%	10.1	-16	-27.1%
CC(=O)n1oc2c(Br)cc(Br)cc2c1=O	-0.75	2.85	3.7%	-2.55	-1.05	15.1%
O=C(O)c1ccc(N2C(=O)c3ccccc3C2=O)cc1	-19.1	4.8	1.95%	-10.1	-18.3	41.9%
CCCCCCCCCCCCCCCCOC(=O)/C=C/c1ccccc1	-8.35	-2.35	-7.45%	-8.55	-12.3	9.1%
O=C(CN1CCC(O)(c2ccc(F)cc2)CC1)N1CCN(C/C=C/c2ccccc2)CC1	42	7.1	9.8%	22.6	-1.7	20.8%
N#C/C(=C\N1CCNC1=S)C(=O)c1ccc2ccccc2c1	23.1	1.75	-1.7%	0.55	14.7	11.6%
COC(=O)C(=O)OC	27.1	-10	-11.3%	-39	1.15	-3.35%
CCCCCCC1OCCO1	29.8	2.8	16.5%	-12.8	-4.8	15.1%
CC(=N/O)/C(C)=C/c1ccccc1	10.1	7.3	1.4%	8.4	6.25	2.7%
COc1cc(C2C3=C(COC3=O)OC(C)(C)Oc3cc4c(cc32)OCO4)cc(OC)c1O (stereo not drawn)	55.7	-3.6	-7.3%	-28.7	-27.1	0%
C[N+]1(C)C2CCC1CC(OC(=O)C(O)c1ccccc1)C2 (stereo not drawn)	-6.8	-54.4	-5.1%	-4.85	-13.8	-4.8%
C=C(C)C1CC(=O)C2(C)C(C1)OC(=O)C2C(=O)OCC (stereo not drawn)	11.6	-0.65	-8.3%	8.95	0.1	-6.65%
CCOc1ccc(NC(=O)C(C)O)cc1 (stereo not drawn)	-29.9	-14.4	-20.2%	6.1	-3.65	-14.3%
COc1ccc(NC(=O)COC(=O)c2cccc3c(=O)c4ccccc4[nH]c23)cc1	43.4	41.2	27.4%	23.2	21.2	48.6%
N#C[C@H]1CC2C=CC1C2 (stereo partly drawn)	12.2	-20	0.7%	8.2	0.8	15.7%

SMILES	growth inhibition [1] [%]	growth inhibition [2] [%]	growth inhibition [3]	growth inhibition [4] [%]	growth inhibition [5] [%]	growth inhibition [6]
Cc1c(NC(C)C)ccc(NC(C)C)c1C	35.3	27.6	26.3%	17	25.2	43.2%
CN(C)CCN(C)C(=N)N	-10.3	-4.25	-6.45%	-7.5	-6.55	-10.9%
C=CCOC(=O)C(C#N)C(C)CC(=O)OCC (stereo not drawn)	-5.65	-1.15	-22.9%	-0.35	5.25	-5.55%
O=c1c2cc(Br)ccc2n(C2OC(CO)C(O)C(O)C2O)c(=S)n1-c1ccccc1 (stereo not drawn)	30.6	28.4	31.7%	34.5	50.5	24.9%
CC1CCS(=O)(=O)C1 (stereo not drawn)	-12.8	-23.1	-35.9%	6.8	-8.4	-10.1%
CCOc1ncc(C[n+]2csc(CCO)c2C)c(N)n1	-4.95	-8.7	8.25%	0.8	-19.9	-5.35%
Cc1ccc(NC(=O)CCC(CC(=O)C(C)(C)C)=NNC(=O)C(=O)NN)cc1C	-25.8	-19.3	-19.4%	-23.5	-7.4	-22.2%
CC(N)CCCO (stereo not drawn)	-5.15	-5.5	0.75%	10.3	-2.05	-2.05%
CN(C)c1ccc(-c2nc(N)nc3c2CCCC3)cc1	-12.7	-12.2	-13.3%	22.4	-6	-34.2%
O=C1OC2CCCC[C@@H]2C2C[C@]34CCCCC3[C@@H](C(=O)O4)C12 (stereo partly drawn)	23.1	-6.85	9.9%	15.6	12	42.7%
CCC1SC(N)=NC1c1ccccc1 (stereo not drawn)	22.2	2.85	31.9%	9.95	14.1	24.6%
CN(C)CCNC1=CC(=O)c2nc3ccccc3c3ccnc1c23	37	14.2	26.8%	27.9	33.6	27.4%
O=S(=O)(O)C(Cc1nc2ccccc2[nH]1)S(=O)(=O)OCCC1S(=O)(=O)OCCOS1(=O)=O (stereo not drawn)	0	-0.4	29.5%	-18.9	13.1	-24.9%
CCC1(O)C(=O)Nc2ccccc2C1=O (stereo not drawn)	-3	-22.8	-17.3%	-13.6	-23.1	-5.85%
C=CC(C/C(C)=N/Nc1ccc([N+](=O)[O-])cc1[N+](=O)[O-])c1ccccc1 (stereo not drawn)	-17.7	-4.85	-17.6%	-54.4	-19.6	-8%
CCCNC(=O)/C=C/C(=O)NCCC	8.55	-0.8	-1.55%	-43.2	-6	4.1%
COc1ccc2c(c1)C1Oc3ccccc3CC1(O)CO2 (stereo not drawn)	14.4	6.75	21.3%	26.5	-6.3	51.5%
COc1ccc(-c2c(C(=O)O)cc(O)c3c(OC)c(OC)c(OC)cc23)cc1OC	-2.8	4	-17.6%	-9.2	2.7	32.5%
CS(=O)(=O)N/N=C1/C=C2C/C(=N\NS(C)(=O)=O)C=C2C1	27.6	-0.7	47.5%	30.2	-1.2	43.7%
CS(=O)(=O)Nc1ccccc1-c1nc2ccccc2c(=O)o1	26.6	30.7	27.2%	14.3	33.2	27.7%
NC(=O)/C=C1\NC(=O)CS1	0.05	7.7	1%	-31.1	-4.55	4.2%
